CRFBP-R2 block = antagonists of CRF-binding protein/CRF-R2 receptor complex. inhibition, % at 11.8 µM. AID 588475. actives 0.59% (n = 350,000). HEK293 CRF-R2/CRF-BP, CRF-induced calcium fluorescence;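 active = inhibition of the ligand-induced calcium signal above about 50% at the single tested concentration, limit read from the data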
NRP1-CendR mod = modulators of CendR peptide binding to human neuropilin-1; actives 0.85% (n = 360,000); O14786; AID 602438; FAM-RPARPAR peptide binding to NRP-1, fluorescence polarization; inhibition, % at 25 µM;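 active = inhibition or corrected inhibition above about 18%, plus a signal ratio from 0.5 to 1.5, limit read from the data, passing the limit was not always enough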
Myeloid diff MLP = compounds promoting myeloid differentiation. ER-HoxA9 myeloid progenitors, lysozyme-GFP differentiation, flow cytometry. calls only at 10 µM. actives 1% (n = 360,000);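 active = normalized GFP-positive differentiation at or above the plate's own cutoff, the solvent-only control mean plus 3 SD; inconclusive = no clear call, values can overlap the other calls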;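 note: cells exposed to compound for four days before flow analysis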
NadD inh = NadD (S. aureus) enzyme inhibition | purified NadD enzyme, colorimetric absorbance read-out | actives 0.78% (n = 360,000) | inhibition, % at 20 µM; in the data active = inhibition above about 26%
FAS TE block = FAS thioesterase (human) inhibition. P49327. recombinant FAS-TE, OMFH fluorogenic substrate, fluorescence endpoint. inhibition, % at 15 µM. actives 0.67% (n = 360,000). AID 602261;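 active = compounds whose normalised, plate-corrected inhibition of enzyme fluorescence in the single-dose primary screen is 50% or more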;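 note: 0% = DMSO with enzyme and 100% = substrate without enzyme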
* hit, by the source's call; i = inactive; ? = inconclusive; nt = no result given; + = active, no number. The list is not random: actives were taken first. Their share in the collection is about 3.6%.

SMILES	CRFBP-R2 block	NRP1-CendR mod	Myeloid diff MLP	NadD inh	FAS TE block
COC(=O)CCC(=O)OC1(C)C(=O)C=C2C=C(C3CC3)N(C(CO)CO)C=C2C1=O (stereo not drawn)	-3	27*	i	3	-9
O=C(N/N=C/c1ccc2c(c1)OCO2)c1ccc(COc2cccc3cccnc23)cc1	-4	-8	+	13	14
CSc1nnc(-c2sc(-c3ccccc3)nc2C)n1C	55*	-3	i	-3	-7
CCCc1nc2ccccc2c(C(=O)N(CC)CC(=O)NCc2cccs2)c1CC	4	-4	i	3	-2
CC(=O)Nc1cc(-c2ccccc2)cn2c(-c3ccc(F)c(Cl)c3)cnc12	nt	-29	i	8	16
Cc1ccc(S(=O)(=O)c2c(N)n(/N=C/c3ccco3)c3nc4ccccc4nc23)cc1	-5	-105	i	25	34
O=C(COc1cccc(OC(F)F)c1)Nc1ccc(SC(F)F)cc1	22	9	i	-11	29
N#CC1CC(c2ccc([N+](=O)[O-])cc2)=NN1c1ccc([N+](=O)[O-])cc1 (stereo not drawn)	-125	-66	+	13	-84
COc1ccc(-n2c(SCC(=O)Nc3ccc4c(c3)OCO4)nc3ccccc3c2=O)cc1	-13	8	+	7	32
C#CCNC(=O)C1=C[C@@H](C2CCCCC2)C[C@@H](OCc2ccc(CO)cc2)O1	-1	28*	i	-2	4
CN(C)c1ccc(C=c2c3cc([N+](=O)[O-])ccc3n3c2cc(-c2ccccc2)[n+]3C)cc1	16	4	?	48*	16
Cc1cc(=O)n2[nH]c(-c3ccccc3)cc2n1	12	6	i	1	-7
CCOc1ccc(S(=O)(=O)NCc2cccnc2)cc1NC(=O)c1ccccc1	2	13	i	6	1
COC(=O)/C=C1\OC(c2ccccc2)c2ccccc21 (stereo not drawn)	nt	-1	i	nt	nt
COC(=O)c1c(C)[nH]c(C(=O)CC#N)c1C	-25	-38	+	0	-4
C=CCn1c(C2CCCCC2)n[nH]c1=S	-6	-6	i	-6	-2
CCCC1=[N+](CC(=O)c2ccc(C)cc2)CCn2cccc21	-12	-6	+	3	-16
c1ccc(CCn2nnnc2CN2CCCc3ccccc32)cc1	-17	3	i	5	-8
COC(=O)c1c(C)[nH]c(C(=O)/C=C/c2ccc(C)cc2)c1C	-9	1	i	-8	-4
FC(F)(F)c1cccc(OCCN2CCN(Cc3ccccc3)CC2)c1	-14	2	i	-8	6
CCC1=NN2C(=N)/C(=C\c3ccc(OCc4cc(=O)n5nc(CC)sc5n4)c(OC)c3)C(=O)N=C2S1	5	-148	i	44*	-9
COc1ccc(C(O)c2nc(-c3cc(F)cc(F)c3)cs2)cc1 (stereo not drawn)	nt	40*	i	-3	19
C/C(CC(=O)Nc1cccc(C(F)(F)F)c1)=N/NC(=O)C(=O)NCCO	5	1	i	5	-7
CC(C)(O)C#Cc1ccc(C(=O)N2CCCC(CNS(=O)(=O)c3cccs3)C2)o1 (stereo not drawn)	-6	-13	+	-1	-2
O=C1c2cc(Cl)ccc2OC2(CCNCC2)C12CC(c1ccc(Cl)cc1)=NO2 (stereo not drawn)	-4	25*	i	-1	-28
SMILES	CRFBP-R2 block	NRP1-CendR mod	Myeloid diff MLP	NadD inh	FAS TE block
COc1ccc2oc(C(=O)NC(C)c3ccccn3)c(C)c2c1 (stereo not drawn)	-5	-2	i	2	-6
COC(=O)c1ccccc1COn1c(=O)c[n+]([O-])c2ccccc21	15	7	+	-6	-4
O=[N+]([O-])c1ccc(O)c(P(=O)(c2ccccc2)c2ccccc2)c1	-20	4	i	-4	-7
CN1/C(=C/C(=O)COC(=O)CN2C(=O)C3CC=CCC3C2=O)C(C)(C)c2ccccc21 (stereo not drawn)	-8	-4	i	0	4
CCOC(=O)C1C(C)=CC(=O)CC1c1ccco1 (stereo not drawn)	67*	11	i	6	-7
Cc1ccc(Cl)cc1N1CCN(C(=O)c2cc3c(=O)n(C)c4ccccc4c3n2C)CC1	1	-13	+	19	38
CNC(=O)C[C@@H]1C(=O)N(C2CCCCC2)CC1(C)C	3	-20	+	4	-6
COc1c(/C=N/Nc2nc(N3CCCCC3)nc(N3CCCCC3)n2)cccc1[N+](=O)[O-]	-25	4	i	12	47
O=C1NC(=S)S/C1=C\c1coc2ccccc2c1=O	-13	-246	i	1	-2

Assay outcomes as filed in PubChem.
